From PubChem BioAssay AID624483 (NMMLSC, 2012) come the findings set out here.

Hit rate of the full screen: of about 360,000 compounds, about 11,000 (3.1%) were called active. About 2% were inconclusive and are not listed. The sample as a whole holds a higher share of actives than the screen did. A number with no mark means an inactive call. Cut-off read from the data, not from the text of the source: active = fluorescence intensity above about 16000; inconclusive = no clear call, values can overlap the other calls; inactive = below that.

This assay in a line: compound fluorescence in toxin protease inhibitor counterscreen, primary screen, artefact control for toxin protease inhibitor project, biochemical, multiplex microsphere, HTS (AID 624483). The following applies: compound autofluorescence counterscreen, microsphere flow cytometry; hits give high values.
Turning to `CC(C)(C)OC(=O)N[C@H](C(=O)OC(C)(C)C)c1ccc(Br)cc1`, the fluorescence intensity is 3740.
For `O=C(CCN1C(=O)c2ccccc2C1=O)C1=NN[C@@H]2C(=O)N(c3ccc(F)cc3)C(=O)[C@H]12`, the fluorescence intensity was 2580.
Under `CCc1nc2oc3ccccc3c(=O)c2c(=O)n1Cc1ccc(OC)cc1` stands 17100 (active).
In the case of `CCCC(=O)N1c2ccccc2NC2=C(C(=O)CCC2)C1c1ccc(F)cc1` (stereo not drawn) it was 6490; in that of `CN(C)C(CNC(=O)c1cccc(C#N)c1)c1ccco1` (stereo not drawn), 3360; in that of `COc1ccc(CN2CN(C(C)C)CSC2=S)cc1`, 24500 (active).
Under `CCCOc1ccc(C2NC(=O)NC(c3ccccc3)=C2C(C)=O)cc1OCC` (stereo not drawn) stands 16800 (active).
On to `C=CCn1c(SCC(=O)NC(=O)Cc2ccccc2)nc2ccccc2c1=O`, for which the fluorescence intensity was 8750.
Under `CC(C)CCN1NC2(CCC(C)CC2)NC1=S` (stereo not drawn) stands 3830; under `CC1(C)CC(=O)C=C(NC2CC(C)(C)NC(C)(C)C2)C1`, 11500.
For the molecule `O=C(O)c1ccccc1Cc1ccc(F)c2ccccc12`, the fluorescence intensity was 3460.
As to `COC(=O)[C@]12CCCCC=C1N(Cc1cccc3ccccc13)C(=O)[C@H](CC(=O)N1CCOCC1)C2`, the fluorescence intensity is 4200.
Under `CC(C)(C)OC(=O)N/N=C/c1ccc(C(=O)O)cc1` stands 2640; under `O=c1c2ccccc2nc(-c2ccccc2)n1-c1ccccn1`, 4770; under `O=c1cc(CN2CCCCCCC2)c2c(ccc3ccccc32)o1`, 5650.
As to `CCn1nc(C)c(NC(=O)/C=C/c2ccc(OC)c(COc3ccc(Br)cc3)c2)c1C`, the fluorescence intensity was 24100 (active).
Under `O=C(CSc1nccc(=O)[nH]1)Nc1ccc(N2CCOCC2)c(Cl)c1` stands 3800; under `NC(=O)Cc1ccc2sc(-c3ccccc3)nc2c1`, 2610.
Under `COc1ccc(NC(=O)CN(Cc2ccccc2)S(C)(=O)=O)cc1OC` stands 2130.
Under `COc1ccc(C(=O)CN(C(=O)c2ccc(Cl)cc2)N2C(=O)c3ccccc3C2=O)cc1` stands 17500 (active); under `COc1ccc(OC)c(NC(=O)C2(C)CCN2C(=O)Cc2ccccc2)c1` (stereo not drawn), 3710.
Consider `Nc1nc(CSc2nnnn2-c2ccccc2)nc(Nc2ccccc2)n1`, for which the fluorescence intensity was 4030.
Under `CCN(C(=O)CSc1nc(N)cc(=O)[nH]1)C1CCS(=O)(=O)C1` (stereo not drawn) stands 3860; under `Cc1noc(C)c1C(=O)N1CCC1(C)C(=O)NS(=O)(=O)c1ccc(C#N)cc1` (stereo not drawn), 3990; under `O=C(CC(=O)c1cccnc1)c1ccccc1`, 3800.
Regarding `Clc1ccc(-c2nnc(SCc3nc4ccccc4s3)o2)cc1`, the fluorescence intensity is 2530.
For the molecule `CC1(C(=O)NS(=O)(=O)c2cccs2)CCN1C(=O)Cc1ccc(-c2ccccc2)cc1` (stereo not drawn), the fluorescence intensity is 3400.
Consider `CSc1nsc(SCC(=O)Nc2cc(C(=O)O)ccc2C)n1`, for which the fluorescence intensity was 4170.
Regarding `Cc1ccc(NC(=O)c2ccco2)cc1`, the fluorescence intensity was 3370.
Under `O=C(Nc1ccc(N2CCN(C(=O)C3CC3)CC2)cc1)c1cccs1` stands 2520; under `CCCCn1nnnc1C1(C)CCC(=O)N1Cc1ccc(OC)c(OC)c1` (stereo not drawn), 5290; under `COc1ccc(OC)c(C(=O)c2coc3ccc(O)c(CN4CCOCC4)c23)c1`, 22400 (active).
In the case of `N#Cc1ccc(-c2ccc(Cl)cc2)nc1Oc1ccc(F)cc1` it was 9640.
In the case of `Cc1ccc(S(=O)(=O)N2CCC(=O)N([C@H](COCc3ccccc3)C(C)C)CC2)cc1` it was 5310; in that of `CCN(CC(=O)NC(=O)NCc1ccccc1)Cc1nc2ccccc2c(=O)[nH]1`, 4790.
As to `O=C(c1c(F)cccc1F)N1CCN(S(=O)(=O)c2ccc3c(c2)OCCO3)CC1`, the fluorescence intensity is 4100.
In the case of `c1ccc(-c2nnc(SCc3nc4ccccc4[nH]3)o2)cc1` it was 18800 (active); in that of `CCN(CC)CCCNC(=O)c1cc(-c2cccc(Cl)c2)on1`, 22000 (active).
In the case of `Cn1c(=O)cc(OCCCC(=O)N2CCN(Cc3ccc4c(c3)OCO4)CC2)c2ccccc21` it was 9010.
Consider `NS(=O)(=O)c1ccc(NC2=CC(c3ccc(F)cc3)N(c3ccc(S(N)(=O)=O)cc3)C2=O)cc1` (stereo not drawn), for which the fluorescence intensity was 4340.
Under `C[C@H]1CN([C@@H](C)CO)C(=O)CCCn2cc(nn2)CO[C@@H]1CN(C)C(=O)Nc1ccccc1` stands 2950; under `COc1ccc(NC(=O)COC(=O)c2n[nH]c3ccccc23)c(OC)c1`, 5180; under `COc1ccc(NC(=O)C2CCN(S(=O)(=O)c3ccc4[nH]c(=O)oc4c3)CC2)c(OC)c1`, 4520.
Under `CC(C)NC(=O)C1(C)CCCCCN1C(=O)c1ccc(-c2ccccc2)cc1` (stereo not drawn) stands 3730.
In the case of `CC(=O)c1cccc(NC(=O)c2cc(C)nn2-c2ccccc2)c1`, the fluorescence intensity is 3940.
In the case of `COc1ccc(-n2cnnc2SCC(=O)Nc2cccc(S(N)(=O)=O)c2)cc1` it was 5460; in that of `COc1ccc(C2=NS(=O)(=O)N(C)C(C(=O)N3CCCCC3)=C2)cc1`, 5200.
In the case of `OC[C@@H]1CN(Cc2ccncc2)C[C@H](n2cnc3c(N4CCN(c5ccccc5)CC4)ncnc32)O1` it was 3810; in that of `Fc1cnc(N2CCOCC2)nc1NCc1ccccc1`, 19200 (active); in that of `COc1ccc(S(=O)(=O)NCc2ccc(C(=O)N(C)Cc3ccco3)cc2)cc1`, 10900.
In the case of `Cc1ccc(S(=O)(=O)NCCNC(C)c2ccc(Br)cc2)cc1` (stereo not drawn) it was 3800; in that of `COc1c(F)c(F)c(C(=O)O)c(Nc2ccccc2C)c1F`, 21400 (active).
As for `O=C(CNC(=O)c1ccccc1)NCC(=O)OCC(=O)c1ccccc1`, the fluorescence intensity is 5170.
Under `CC(C(=O)NC1CCCC1)N1CCN(S(=O)(=O)c2ccccc2Cl)CC1` (stereo not drawn) stands 4750.
In the case of `O=C(NCCCN1CCOCC1)C1CCCN(S(=O)(=O)N2CCCCC2)C1` (stereo not drawn) it was 5550; in that of `CC(C)CCSc1ncnc2c1oc1nc3c(cc12)COC(C)(C)C3`, 23900 (active); in that of `COC(=O)c1ccc2nc(C3CCCCC3)c(Cc3cccc(F)c3)n2c1`, 4850.
Under `CCCNC(=O)C1(C)CCCN(Cc2c(C)nn(-c3ccccc3)c2C)C1` (stereo not drawn) stands 3870.
